What is called viability is the share of living cells, or the viability signal relative to a control.

Several values for one entry are separate records, joined by “and”; a condition that tells them apart may be missing. Equal entries are not always repeated. Inconclusive results are not listed. A number with no mark means an inactive call. Activity calls are given as the source filed them. Unless noted, the call rests on the fitted dose curve; in most records, active means well fitted curve in the direction sought with a large enough effect; inconclusive means small, poorly fitted or top-dose-only effect, or another doubt; inactive means no such curve, though single readings can be large; an effect the other way counts as inactive or inconclusive.

From PubChem BioAssay (NCATS) come the findings set out here.

In test [1] the target is Cellular tumor antigen p53 (Homo sapiens) (UniProt P04637). Description: Primary qHTS for small molecule compounds that upregulate eGFP-tagged delta133p53alpha (in N-terminal) cells. (AID 2060322).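 Further: series mostly up to about 56 µM; 0% = DMSO vehicle and 100% = reference activator; nearly all actives have a fitted effect of over 75% in size.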 The settings on record: NCI-H358 eGFP-delta133p53alpha fluorescence, 24 h; activation: active compounds read high. In a few lines: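 NCI-H358 cells pre-induced 24 h with 10 ng/ml doxycycline to express N-terminal eGFP-delta133p53alpha, then dosed 24 h at 37C without doxycycline; fixed, Hoechst-stained, GFP intensity by laser scanning cytometry, normalized to DMSO (0%) and 57.5 uM 5-azacytidine (100%).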
(In qHTS, concentration-response curves come from the screen itself.)

The target is the same in test [2]. Description: Primary qHTS for small molecule compounds that upregulate eGFP-tagged delta133p53alpha (in C-terminal) cells. (AID 2060324). Further: potency means the concentration at half of the fitted maximal effect. In a few lines: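 NCI-H358 cells pre-induced 24 h with 100 ng/ml doxycycline to express delta133p53alpha-eGFP, then dosed in doxycycline-free medium for 24 h at 37C. Fixed, Hoechst-stained; GFP intensity by laser scanning cytometry, normalized to DMSO wells.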

Test [3] addresses Aldehyde dehydrogenase, mitochondrial (Homo sapiens) (UniProt P05091). Description: qHTS for Inhibitors of the Aldehyde Dehydrogenase Family (ALDH2) Validation screens (AID 2061302; active means well fitted inhibition curve with a large enough effect; title and protocol of this record describe different tests; further: potency means the concentration at half of the fitted maximal effect).
Test [4] addresses Retinaldehyde dehydrogenase 3 (Homo sapiens) (UniProt P47895). Description: qHTS for Inhibitors of the Aldehyde Dehydrogenase Family (ALDH1A3) Validation screen (AID 2061312). Further: nearly all actives have a fitted effect of over 45% in size. Further: potency means the concentration at half of the fitted maximal effect.
A short description of test [5]: qHTS for Inhibitors of the Aldehyde Dehydrogenase Family (ALDH1A2, ALDH1A3, ALDH2, ALDH3A1) (AID 2061307). Further: nearly all actives have a fitted effect of over 50% in size. On Potency: test system not described further here; potency means the concentration at half of the fitted maximal effect.
In test [6] the target is Retinaldehyde dehydrogenase 3 (Homo sapiens) (UniProt P47895). Description: qHTS for Inhibitors of the Aldehyde Dehydrogenase Family (ALDH1A3) Confirmatory screens (AID 2061311). Further: potency means the concentration at half of the fitted maximal effect; nearly all actives have a fitted effect of over 60% in size.
In test [7] the target is Aldehyde dehydrogenase 1A1 (Homo sapiens) (UniProt P00352). The test is described as follows: qHTS for Inhibitors of the Aldehyde Dehydrogenase Family (ALDH1A1) Confirmatory screens (AID 2061316). Further: potency means the concentration at half of the fitted maximal effect; nearly all actives have a fitted effect of over 65% in size.
For test [8], the target named is Aldehyde dehydrogenase, mitochondrial (Homo sapiens) (UniProt P05091). Description: qHTS for Inhibitors of the Aldehyde Dehydrogenase Family (ALDH2) Primary screen (AID 2061308).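 Further: plate controls were vehicle for no effect and reference inhibitor for full effect; nearly all actives have a fitted effect of over 55% in size.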
In test [9] the target is Retinaldehyde dehydrogenase 3 (Homo sapiens) (UniProt P47895). The test is described as follows: qHTS for Inhibitors of the Aldehyde Dehydrogenase Family (ALDH1A3) Primary screen (AID 2061315).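 Further: plate controls were DMSO vehicle for no effect and reference inhibitor for full effect.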
Test [10] can be described thus: BET inhibitor-based combinations targeting novel dependencies in MECOM-rearranged (r) AML: SET-2 cell line (AID 2202231).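 Further: plate controls were DMSO treated cells for no effect and wells without cells for full effect; nearly all actives have a fitted effect of over 35% in size.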 The following applies: SET-2 AML cells viability, CellTiter-Glo luminescence, 48 h; viability: active compounds read low, series mostly up to about 46 µM. A digest of the protocol:
(§1)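 A 48 hr incubation preceded viability reading by CellTiter-Glo, with 15 min room-temperature development. Dose series had 11 points; normalization used DMSO and empty wells; AUC was computed and mean-centered per line as Z-AUC.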

Test [11] is described as follows: BET inhibitor-based combinations targeting novel dependencies in MECOM-rearranged (r) AML: AML-194 cell line (AID 2202237;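 further: plate controls were vehicle wells for no effect and wells without cells for full effect; nearly all actives have a fitted effect of over 40% in size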). In a few lines: as §1

Sequence of Cellular tumor antigen p53 (Homo sapiens) (P04637 whole entry, looked up): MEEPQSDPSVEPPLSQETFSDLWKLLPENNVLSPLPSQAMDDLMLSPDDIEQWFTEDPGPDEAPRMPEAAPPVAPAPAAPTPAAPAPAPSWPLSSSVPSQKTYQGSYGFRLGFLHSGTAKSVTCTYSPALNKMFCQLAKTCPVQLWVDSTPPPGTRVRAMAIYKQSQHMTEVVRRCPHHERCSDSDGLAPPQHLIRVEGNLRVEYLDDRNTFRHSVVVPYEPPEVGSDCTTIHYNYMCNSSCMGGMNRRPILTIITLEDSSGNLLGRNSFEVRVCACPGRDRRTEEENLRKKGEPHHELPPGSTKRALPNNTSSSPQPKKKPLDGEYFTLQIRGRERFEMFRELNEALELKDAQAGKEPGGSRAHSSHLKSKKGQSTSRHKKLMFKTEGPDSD

Take `CC(C)Oc1cccnc1N(C)C1CCN(Cc2ccccc2)CC1`: the activation in test [1] is -4.1%. Further, the Potency result in [2], in [3] and in [4] was “inactive” throughout.
Regarding `Nc1ccc(CCN2CCN(c3cccc(C(F)(F)F)c3)CC2)cc1`, the activation in test [1] was -62.8%. Moreover, the Potency entry in [2], in test [3] and in test [4] was “inactive” each time.
`NNC(=O)c1ccc(O)cc1`: the activation in test [1] is -20.3%. The Potency entry in [2], in test [3] and in [4] was “inactive” each time. Besides, the Potency in test [5] is 8.96 µM (active).
With `NC(=O)CN1CCCC1=O`, the activation in [1] is -3.35% and 1.41%. The Potency entry in [2], in test [3] and in test [4] was “inactive” throughout.
In the case of `NCc1cc(=O)[nH]o1`, the activation in test [1] is 11.2%. The Potency result in test [2], in test [3] and in test [4] was “inactive” in each case.
In the case of `c1ccc2c(c1)[I+]c1ccccc1-2`, in [1], the activation was 35.2%. Also, the Potency is 23.9 µM (active) in test [2] and 7.08 µM (active) in [3].
With `NCC(O)c1cc(O)c(O)cc1F` (configuration not stated), the activation in test [1] was -23.1%. The Potency entry in test [2], in [3] and in test [4] was “inactive” in each case.
`N#CC(C#N)=Cc1ccc(O)c(O)c1`: in test [1], the activation is 23.2% and -8.42%. The Potency entry in [2], in test [3] and in [5] was “inactive” throughout. The Potency in test [6] is 798 nM (active); in test [7], 20.1 µM (active).
Consider `CN1CCC(c2c[nH]c3ccc(O)cc23)CC1`, for which the activation in test [1] is -20.9%. In addition, the Potency entry in test [2] and in test [3] was “inactive” in each case.
Regarding `CN1C[C@H](CNC(=O)OCc2ccccc2)C[C@@H]2c3cccc4c3c(cn4C)C[C@H]21`, the activation in [1] is -6.69% and -23.9%. The Potency entry in test [2] and in test [3] was “inactive” in each case.
On to `Cc1sc2ccccc2c1CC1=NCCN1`, for which the activation in [1] was -35.5%. Moreover, the Potency entry in test [2], in [3] and in test [4] was “inactive” in each case.
`NCCc1ccc(O)cc1`: the activation in test [1] was 0.565% and 11.2%. The Potency result in test [2], in [3] and in test [4] was “inactive” each time.
Turning to `C#CCOC(=O)C1=CCCN(C)C1`, in [1], the activation was -28.1%. Besides, the Potency result in test [2], in test [3] and in test [4] was “inactive” in each case.
Turning to `O=C1C=CC(=O)C=C1`, the activation in [1] is 48.4%. Also, the Potency entry in test [2], in test [3] and in test [4] was “inactive” throughout.
With `C[C@]12CCC3C(CC[C@H]4C[C@H](O)CC[C@]34C)C1CC[C@@H]2C(=O)CO` (some centres not stated), the activation in test [1] was -8.4%. The Potency entry in [2], in test [3] and in test [4] was “inactive” each time.
With `c1ccc(C2(c3ccccc3)CC2C2=NCCN2)cc1` (configuration not stated), the activation in test [1] was -13.2%. For the same compound, the Potency entry in test [2], in test [3] and in test [4] was “inactive” in each case.
In the case of `NCCc1ccc(S(=O)(=O)F)cc1`, the activation in [1] was -21.4%. The Potency entry in [2] and in test [3] was “inactive” in each case.
`CC(N)[C@H](O)c1ccc(O)c(O)c1` (some centres not stated): the activation in [1] is -12.2%. For the same compound, the Potency entry in test [2], in test [3] and in test [4] was “inactive” throughout.
With `Nc1ccncc1`, in test [1], the activation is -16.4% and 3.84%. For the same compound, the Potency entry in test [2], in [3] and in test [4] was “inactive” in each case.
Consider `CCCCCN(C)CCC(O)(P(=O)(O)O)P(=O)(O)O`, for which the activation in test [1] is 3.78% and 4.27%. Further, the Potency result in test [2], in test [3] and in test [4] was “inactive” in each case.
Take `CC(O)(CS(=O)(=O)c1ccc(F)cc1)C(=O)Nc1ccc(C#N)c(C(F)(F)F)c1` (configuration not stated): the activation in test [1] was -7.17% and -30.6% and 1.43%. Also, the Potency result in test [2], in [3], in test [8], in [4], in test [9] and in [11] was “inactive” in each case. The viability in [10] is 92.1%.
With `CCCN1CCC[C@H](c2cccc(O)c2)C1`, the activation in [1] was 4.78%. Besides, the Potency result in test [2], in test [3] and in test [4] was “inactive” throughout.
As to `c1ccc(C2CC2)c(OCC2=NCCN2)c1`, the activation in [1] was 9.21% and -4.03%. Also, the Potency entry in test [2], in test [3] and in test [4] was “inactive” throughout.
For `O=C(CCCN1CCC2(CC1)C(=O)NCN2c1ccccc1)c1ccc(F)cc1`, the activation in [1] is -10.7% and -39.7%. Moreover, the Potency entry in [2], in test [3] and in [4] was “inactive” throughout.
For the compound `Cc1cc([C@@H]2CCCN2C)on1`, the activation in test [1] was 4.82%. Moreover, the Potency result in test [2] and in test [3] was “inactive” throughout.
With `O=c1ccc2[nH]cc(C3=CCNCC3)c2[nH]1`, in test [1], the activation is -8.35%. Further, the Potency result in test [2], in test [3] and in test [5] was “inactive” in each case. Moreover, in test [4], the Potency was 398 nM (active).
Turning to `NCC(O)c1ccc(O)cc1` (configuration not stated), the activation in [1] was -4.18% and -26.8%. Besides, the Potency entry in [2], in test [3] and in test [4] was “inactive” in each case.
For `COc1ccc(CNC(=O)/C=C/c2ccc3[nH]cc(CCN(C)C)c3c2)cc1`, the activation in test [1] was 13.3%. The Potency entry in [2], in test [3] and in test [4] was “inactive” in each case.
Regarding `COc1cc(C(O)CN)ccc1O` (configuration not stated), the activation in test [1] is -24.3%. For the same compound, the Potency entry in test [2], in test [3] and in test [4] was “inactive” each time.
On to `C[N+]1(C)CCc2cc3c(cc2[C@H]1[C@@H]1OC(=O)c2c1ccc1c2OCO1)OCO3`, for which, in test [1], the activation was -3.8%. The Potency entry in test [2], in test [3] and in [4] was “inactive” in each case.
`NC(CCP(=O)(O)O)C(=O)O` (configuration not stated): in [1], the activation is -26.8%. For the same compound, the Potency entry in test [2], in test [3] and in test [4] was “inactive” throughout.
